In the supplement of paper PMC13380429:

Legend:
[1] = system: Vero E6 infected with SARS-CoV-2; assay: morphology score (similarity to uninfected cells); higher = more like uninfected cells; conditions: 24 h
[2] = system: Vero E6 infected with SARS-CoV-2; assay: SARS-CoV-2 infection rate relative to infected DMSO; higher = more infection, active = 60 or less; conditions: 24 h

| Structure (SMILES) | morphology score [1] | SARS-CoV-2 infection rate [2] |
| --- | --- | --- |
| C[C@H](Oc1ccc(S(C)(=O)=O)cc1C(=O)N1CCN(c2ncc(C(F)(F)F)cc2F)CC1)C(F)(F)F [bitopertin] (10 µM) | 0.119 | 108% (inactive) |
| CCN(CC)CCOC(=O)C1(c2ccc([N+](=O)[O-])cc2)CCCC1 [nitrocaramiphen] (10 µM) | 0.137 | 104% (inactive) |
| CC(=O)N(CC(C)C(=O)O)c1c(I)cc(I)c(N)c1I (centres undefined) [iocetamic-acid] (10 µM) | 0.0591 | 97% (inactive) |
| OC[C@@H](O)[C@@H](O[C@@H]1O[C@H](CO)[C@H](O)[C@H](O)[C@H]1O)[C@H](O)[C@@H](O)CO (10 µM) | -0.0894 | 111% (inactive) |
| N#C/C(=C\c1ccc(O)c(O)c1)C(=O)OCCc1cccs1 (10 µM) | -0.0101 | 108% (inactive) |
| CNc1cc2c(Nc3cccc(Br)c3)ncnc2cn1 (10 µM) | -0.276 | 112% (inactive) |
| C[N+]1(C)CCCC(OC(=O)C(O)(c2ccccc2)c2ccccc2)C1 (centres undefined) [mepenzolate] (10 µM) | 0.047 | 105% (inactive) |
| O=C(c1ccc(F)cc1)C1CCN(CCn2c(=S)[nH]c3ccccc3c2=O)CC1 [altanserin] (10 µM) | -0.0789 | 99% (inactive) |
| CC(C)N[C@H]1CCn2c(=O)[nH]c3cccc(c32)[C@@H]1O [zilpaterol] (10 µM) | 0.19 | 106% (inactive) |
| CN(CCCN1c2ccccc2CCc2ccccc21)CC(=O)c1ccc(Cl)cc1 [lofepramine] (10 µM) | -0.0945 | 114% (inactive) |
| O=C(N[C@H]1CN2CCC1CC2)c1ccc2c(c1)OCCO2 (10 µM) | -0.0253 | 100% (inactive) |
| Cc1cccc2c1CC[C@H](CN1CCC(c3c(Cl)cccc3Cl)CC1)C[C@@H]2O (0.833333 µM) | 0.134 | 98% (inactive) |
| OC(CCCN1CCN(c2ncc(F)cn2)CC1)c1ccc(F)cc1 (centres undefined) (10 µM) | 0.0906 | 108% (inactive) |
| CN(C)C1CCN(C(=O)c2ccc(NC(=O)Nc3ccc(-c4nc(N5CCOCC5)nc(N5CCOCC5)n4)cc3)cc2)CC1 (10 µM) | -0.0113 | 115% (inactive) |
| CCC(=O)O[C@]1(C(=O)CCl)[C@@H](C)C[C@H]2[C@@H]3C[C@H](F)C4=CC(=O)C=C[C@]4(C)[C@@]3(F)[C@@H](O)C[C@@]21C [halobetasol-propionate] (10 µM) | 0.0989 | 106% (inactive) |
| Cc1cccc(C)c1NC(=O)/N=C1\CCCN1C [xilobam] (10 µM) | 0.132 | 102% (inactive) |
| N=C(N)NC(=O)c1cnn(-c2cccc3ncccc23)c1C1CC1 [zoniporide] (10 µM) | 0.127 | 115% (inactive) |
| CCCCc1ccc2[nH]c(NC(=O)OC)nc2c1 [parbendazole] (10 µM) | -0.112 | 111% (inactive) |
| Cc1nc(Nc2cnn(C3CCNCC3)c2)nc2c1N(C)C(=O)c1cc3ccccc3cc1N2C (0.833333 µM) | 0.143 | 104% (inactive) |
| Cc1cccc(/C=C/c2ccccc2)n1 (10 µM) | 0.0753 | 98% (inactive) |
| N[C@@H](C(=O)N[C@@H]1C(=O)N2C(C(=O)O)=C(Cl)CC[C@H]12)c1ccccc1 [loracarbef] (10 µM) | 0.167 | 101% (inactive) |
| O=C(O)C(=O)O.[NH-][C@@H]1CCCC[C@H]1[NH-].[Pt+2] [oxaliplatin] (10 µM) | -0.0885 | 112% (inactive) |
| O=C1[C@H]2CCCC[C@H]2C(=O)N1CCCCN1CCN(c2nsc3ccccc23)CC1 [perospirone] (10 µM) | 0.0481 | 115% (inactive) |
| CCS(=O)(=O)Nc1ccc2c(c1)/C(=C(/Nc1ccc(CN3CCCCC3)cc1)c1ccccc1)C(=O)N2 [hesperadin] (10 µM) | -0.262 | 110% (inactive) |
| CC(=O)Nc1ncc([N+](=O)[O-])s1 [nithiamide] (10 µM) | 0.0207 | 90% (inactive) |
| CC(=O)OC[C@H]1O[C@@](COC(C)=O)(O[C@H]2O[C@H](COC(C)=O)[C@@H](OC(C)=O)[C@H](OC(C)=O)[C@H]2OC(C)=O)[C@@H](OC(C)=O)[C@@H]1OC(C)=O [sucrose-octaacetate] (10 µM) | 0.0471 | 103% (inactive) |
| CC(=O)Nc1nnc(S(N)(=O)=O)s1 [acetazolamide] (10 µM) | 0.0392 | 85.5% (inactive) |
